In PubChem BioAssay (NCI):
This is part of a sample that, as a whole, favours compounds with a hit. Of some 83,000 tested, about 20% had one in any assay.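 Interpretation: 100, growth as untreated; towards 0, rising growth inhibition; 0, no net growth; 0 to -100, cell death. Compounds scoring below 10 were considered active.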 Unmarked numbers belong to inactive results. The source made the active and inactive calls.

What was measured:
Experiment in all cases: NCI-60 one-dose screen, 48 h (100 = growth as untreated, 0 = no growth, -100 = all killed)
Settings in all cases: 10 µM unless noted
NCI-H23 lung = system: NCI-H23 lung
NCI-H226 lung = system: NCI-H226 lung
NCI-H322M lung = system: NCI-H322M lung
HOP-62 NSCLC = system: HOP-62 NSCLC
NCI-H460 lung = system: NCI-H460 lung
HOP-92 NSCLC = system: HOP-92 NSCLC
NCI-H522 lung = system: NCI-H522 lung
A549/ATCC NSCLC = system: A549/ATCC NSCLC
786-0 renal = system: 786-0 renal
COLO 205 colon = system: COLO 205 colon
DU-145 prostate = system: DU-145 prostate
K-562 leukemia = system: K-562 leukemia
MALME-3M melanoma = system: MALME-3M melanoma
MDA-MB-231 breast = system: MDA-MB-231 breast
RXF 393 renal = system: RXF 393 renal
SF-268 CNS = system: SF-268 CNS
SF-295 CNS = system: SF-295 CNS
SF-539 CNS = system: SF-539 CNS
M14 melanoma = system: M14 melanoma
UACC-257 melanoma = system: UACC-257 melanoma

| Compound | growth (NCI-H23 lung) | growth (NCI-H226 lung) | growth (NCI-H322M lung) | growth (HOP-62 NSCLC) | growth (NCI-H460 lung) | growth (HOP-92 NSCLC) | growth (NCI-H522 lung) | growth (A549/ATCC NSCLC) | growth (786-0 renal) | growth (COLO 205 colon) | growth (DU-145 prostate) | growth (K-562 leukemia) | growth (MALME-3M melanoma) | growth (MDA-MB-231 breast) | growth (RXF 393 renal) | growth (SF-268 CNS) | growth (SF-295 CNS) | growth (SF-539 CNS) | growth (M14 melanoma) | growth (UACC-257 melanoma) |
| --- | --- | --- | --- | --- | --- | --- | --- | --- | --- | --- | --- | --- | --- | --- | --- | --- | --- | --- | --- | --- |
| COc1cccc(-c2nn(-c3ccccc3)cc2-c2ccnc(NCCCN)c2)c1 | 60% | 78.7% | 78.5% | 47.9% | 27.9% | 32.3% | 83.4% | 68% | 52.1% | 26.1% | 75.6% | 16.8% | 70.2% | 33.7% | 51.5% | 64% | 44.7% | 49.8% | 26.1% | – |
| Nc1c(C(=O)Nc2c(Cl)cccc2Cl)sc2nc3c(cc12)CCCC3 | 84.1% | 91.4% | 94% | 50.1% | 66.4% | 89.2% | 62.8% | 66.5% | 103% | 70.3% | 88.4% | 14.8% | 59.2% | 82.5% | 87.9% | 80.9% | 75.8% | 75.8% | 46.6% | – |
| COC(=O)[C@]12CC[C@@H](C)[C@H](C)[C@@H]1C1=CC[C@@H]3[C@@]4(C)C[C@@H](O)[C@H](O)[C@@](C)(CO)C4=CC[C@@]3(C)[C@]1(C)CC2 | -57.8% (active) | -47.4% (active) | -84.7% (active) | -61% (active) | -63.4% (active) | -77.6% (active) | -2.22% (active) | -14.1% (active) | -74.1% (active) | -76.7% (active) | -41.4% (active) | -22.8% (active) | -74.8% (active) | -63.7% (active) | -88.3% (active) | -49.2% (active) | -83.3% (active) | -89.9% (active) | -68.1% (active) | – |
| COc1cccc(-c2nn(-c3ccccc3)cc2-c2ccnc(NCCCNS(=O)(=O)c3ccc(Br)cc3)c2)c1 | 52.9% | 51.9% | 74.4% | 81% | 44.3% | 34.6% | 54.4% | 47.7% | 46.4% | 20.8% | 72.6% | 19.1% | 71.9% | 42.4% | 44.7% | 55.2% | 37.7% | 76.3% | 47.4% | – |
| CCCCN1CCCCn2c1nc1c2c(=O)n(C)c(=O)n1C | 108% | 104% | 110% | 103% | 101% | 95.7% | 90.1% | 89% | 100% | 114% | 105% | 91.2% | 116% | 103% | 108% | 105% | 106% | 116% | 106% | 97% |
| Cc1ccc(NC2CC(=O)N(c3c(C)cc(C)cc3C)C2=O)c(C)c1 (configuration not stated) | 108% | 109% | 101% | 110% | 108% | 94.5% | 98.6% | 102% | 105% | 123% | 105% | 98.2% | 97.7% | 103% | 124% | 101% | 111% | 102% | 107% | 99.6% |
| COc1cc2c(cc1-c1c(C)noc1C)ncc1nc(C3CC3)n([C@H](C)COC(F)F)c12 | 65.4% | 58.1% | 47.8% | 43.4% | 60.7% | 37% | 27.4% | 36.1% | 51.6% | 25.1% | 72.4% | 30.4% | 80.4% | 51% | 53.9% | 71.2% | 56.8% | 39.4% | 44.2% | 36.3% |
| CCN1CCN(C(=O)[C@]23CC[C@@H](C)[C@H](C)[C@H]2C2=CC[C@@H]4[C@@]5(C)C/C(=C/c6cccc(OC)c6OC)C(=O)C(C)(C)[C@@H]5CC[C@@]4(C)[C@]2(C)CC3)CC1 | 42.9% | 46.2% | 83.7% | 57.7% | 20.1% | 46.9% | 52.9% | 36.1% | 49.7% | 32.2% | 57.3% | 16.3% | 35.2% | 36.5% | 30.2% | 45.5% | 50.7% | 58.5% | 29.5% | 46.4% |
| COc1ccc(-c2cc(-c3c(C)oc4cc5occc5c(OC)c4c3=O)nc(N)c2C#N)cc1OC | 73.4% | 66.2% | 81.2% | 50.3% | 32.4% | 10.6% | 47.1% | 57.2% | 83.1% | 68.1% | 81.9% | 32% | 86.4% | 64.4% | 61.6% | 65.1% | 52.1% | 64.2% | 72.2% | – |
| CCCCCCCC(=O)SCC/C=C/[C@@H]1CC(=O)NCc2cccc(n2)CN(Cc2ccc(Cl)cc2)CC(=O)N[C@@H](C(C)C)C(=O)O1 | 19.5% | 16.1% | 8.85% (active) | 8.04% (active) | 11.9% | -16.5% (active) | 29.6% | 2.92% (active) | 14.4% | -40.4% (active) | 20.6% | 9.09% (active) | 25.1% | -1.33% (active) | -20.4% (active) | 18% | -68.2% (active) | 14.7% | 8.96% (active) | – |
| COc1ccccc1CNc1nc(N)nc2[nH]c3ccc(O)cc3c12 | 57.8% | 92.6% | 61.5% | 37% | 18.3% | 34.1% | 18.7% | 40.6% | 83.2% | 33.6% | 91% | 11.1% | 53.6% | 26.8% | 78% | 64.7% | 49.6% | 45.5% | 10.5% | – |
| COc1ccc(/C=C(\C#N)c2cc3ccccc3n2S(C)(=O)=O)cc1 | 89.8% | 89.7% | 99.6% | 91.5% | 105% | 86.5% | 73.5% | 104% | 99.9% | 111% | 98.2% | 30.8% | 66.5% | 85.4% | 78.1% | 88% | 71.6% | 79.1% | 56.1% | 90.2% |
| COc1cccc(-c2nn(-c3ccccc3)cc2-c2ccnc(NCCCNS(=O)(=O)c3ccc(Cl)cc3)c2)c1 | 46.9% | 40.3% | 66.8% | 81.8% | 40.9% | 25.1% | 41.7% | 39.9% | 37.4% | 15.1% | 67.1% | 11.6% | 74.6% | 23.5% | 46.4% | 56.1% | 24.2% | 62.3% | 33.4% | – |
| NCCn1cc(-c2nc(-c3c[nH]c4ncccc34)cs2)c2ccccc21 | 83% | 70.6% | 74.6% | 75.4% | 89.8% | 54.3% | 90.4% | 76.8% | 89.8% | 96.7% | 99.5% | 82.9% | 73.8% | 66.2% | 84.9% | 84.7% | 105% | 90.2% | 96.9% | 92.8% |
